Results from PubChem BioAssay (NCATS).
Inconclusive results are not listed. Active and inactive are the calls of the source. Calls come from the whole dose curve; as a rule, active = well fitted curve in the direction sought with a large enough effect; inconclusive = small, poorly fitted or top-dose-only effect, or another doubt; inactive = no such curve, though single readings can be large; an effect the other way counts as inactive or inconclusive. Where a SMILES comes first, the peptide text is derived from it.

Key:
[1] = qHTS of pediatric cancer cell lines to identify multiple opportunities for drug repurposing: Primary screen for SK-N-SH cells (AID 1347098);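 note: DMSO served as neutral control and bortezomib at 2.3 µM as positive control; nearly all actives have a fitted effect of over 65% in size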
Method in brief: (§1)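 Cells (500-1,000/well) rested 5 h, then received compounds for 48 h; metabolically active cells were measured by CellTiter-Glo luminescence. Final concentrations spanned up to 46 µM (MIPE, 11-point) or 0.59 nM-46 µM (NPC, 8-point) in primary screens, 11-point in follow-ups.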

[2] = qHTS of pediatric cancer cell lines to identify multiple opportunities for drug repurposing: Primary screen for NB1643 cells (AID 1347099); note: nearly all actives have a fitted effect of over 50% in size
Method in brief: (§2)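 Phenotypic viability qHTS, 48 h compound exposure, CellTiter-Glo luminescence read-out; multi-concentration dosing so that potency and efficacy derive directly from the primary screen's curves.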

[3] = qHTS of pediatric cancer cell lines to identify multiple opportunities for drug repurposing: Primary screen for LAN-5 cells (AID 1347100)
Method in brief: (§3)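 Viability after 48 h compound treatment at 37C, 500-1,000 cells/well, read as ATP luminescence with CellTiter-Glo. Primary screens used 11-point (MIPE, 0.78 nM-46 µM) or 8-point (NPC, 0.59 nM-46 µM) final concentrations; follow-up screens used 11-point dilutions.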

[4] = qHTS of pediatric cancer cell lines to identify multiple opportunities for drug repurposing: Primary screen for BT-12 cells (AID 1347101); note: nearly all actives have a fitted effect of over 25% in size
Method in brief: as §1

[5] = qHTS of pediatric cancer cell lines to identify multiple opportunities for drug repurposing: Primary screen for Rh18 cells (AID 1347102); note: nearly all actives have a fitted effect of over 65% in size
Method in brief: as §3

[6] = qHTS of pediatric cancer cell lines to identify multiple opportunities for drug repurposing: Primary screen for OHS-50 cells (AID 1347103); note: nearly all actives have a fitted effect of over 40% in size
Method in brief: as §1

[7] = qHTS of pediatric cancer cell lines to identify multiple opportunities for drug repurposing: Primary screen for RD cells (AID 1347104); note: nearly all actives have a fitted effect of over 55% in size
Method in brief: as §2

[8] = qHTS of pediatric cancer cell lines to identify multiple opportunities for drug repurposing: Primary screen for MG 63 (6-TG R) cells (AID 1347105); note: nearly all actives have a fitted effect of over 50% in size
Method in brief: as §2

[9] = qHTS of pediatric cancer cell lines to identify multiple opportunities for drug repurposing: Primary screen for control Hh wild type fibroblast cells (AID 1347106);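 note: series mostly up to about 46 µM; a drop in luminescence marks cytotoxicity and a rise apparent proliferation; nearly all actives have a fitted effect of over 55% in size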
Method in brief: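 Cells (500-1,000/well) in growth media were settled 5 h at 37 degrees C, then given compounds for 48 h. Viability was read as CellTiter-Glo luminescence. Primary runs used MIPE at 11 points (0.78 nM-46 µM) and NPC at 8 points (0.59 nM-46 µM); follow-ups used 11 points.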

[10] = qHTS of pediatric cancer cell lines to identify multiple opportunities for drug repurposing: Primary screen for Rh41 cells (AID 1347108);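 note: series mostly up to about 46 µM; luminescence drop marks cytotoxic hits; nearly all actives have a fitted effect of over 70% in size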
Method in brief: as §2

[11] = qHTS of pediatric cancer cell lines to identify multiple opportunities for drug repurposing: Primary screen for Rh30 cells (AID 1347107); note: series mostly up to about 46 µM; nearly all actives have a fitted effect of over 75% in size
Method in brief: as §3

[12] = qHTS of pediatric cancer cell lines to identify multiple opportunities for drug repurposing: Confirmatory screen for NB1643 cells (AID 1347109); note: nearly all actives have a fitted effect of over 45% in size
Method in brief: as §3

[13] = qHTS of pediatric cancer cell lines to identify multiple opportunities for drug repurposing: Confirmatory screen for A673 cells (AID 1347110); note: nearly all actives have a fitted effect of over 65% in size
Method in brief: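 qHTS titration format: primary MIPE 0.78 nM-46 µM (11 pts), NPC 0.59 nM-46 µM; confirmation 11 pts. 48 h, CTG luminescence.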

[14] = qHTS of pediatric cancer cell lines to identify multiple opportunities for drug repurposing: Confirmatory screen for SK-N-MC cells (AID 1347111);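 note: cells exposed to compound for 48 h before the readout; nearly all actives have a fitted effect of over 70% in size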
Method in brief: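 SK-N-MC cells at 500-1,000 cells/well in growth media were pre-incubated 5 h, then exposed to compounds at 11-point dilutions for 48 h at 37 degrees C, 5% CO2. Viability was read as CellTiter-Glo luminescence.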

[15] = qHTS of pediatric cancer cell lines to identify multiple opportunities for drug repurposing: Confirmatory screen for BT-12 cells (AID 1347112); note: nearly all actives have a fitted effect of over 55% in size
Method in brief: as §3

[16] = qHTS of pediatric cancer cell lines to identify multiple opportunities for drug repurposing: Confirmatory screen for NB-EBc1 cells (AID 1347115); note: nearly all actives have a fitted effect of over 45% in size
Method in brief: as §3

[17] = qHTS of pediatric cancer cell lines to identify multiple opportunities for drug repurposing: Confirmatory screen for SJ-GBM2 cells (AID 1347116); note: nearly all actives have a fitted effect of over 60% in size
Method in brief: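 Viability measured as metabolically active cells via CellTiter-Glo luminescence following 48 hours of compound exposure, 11-point dilutions in confirmatory testing. 500-1,000 cells/well plated 5 hours before dosing; controls were DMSO and 2.3 µM bortezomib.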

[18] = qHTS of pediatric cancer cell lines to identify multiple opportunities for drug repurposing: Confirmatory screen for BT-37 cells (AID 1347117); note: nearly all actives have a fitted effect of over 55% in size
Method in brief: as §3

Measured: Potency

Cn1c(=O)c2c(ncn2CC(=O)O)n(C)c1=O
inactive: [1] | [2] | [3] | [4] | [5] | [6] | [7] | [8] | [9] | [10]

CN(C)C(=O)CNC(=O)Cc1ccccc1
inactive: [1] | [2] | [3] | [4] | [5] | [7] | [9] | [11] | [10]

CCCOc1ccc2c(c1)CC[C@@H]1[C@@H]2CC[C@]2(C)C(OC)CC[C@@H]12 (some centres not stated)
inactive: [1] | [2] | [3] | [4] | [5] | [7] | [8] | [9] | [11] | [10]

CC(=O)O[C@H]1CC[C@@]2(C)C(=CC[C@@H]3[C@@H]2CC[C@]2(C)C(C(C)=O)=CC[C@@H]32)C1
inactive: [1] | [2] | [3] | [4] | [5] | [6] | [7] | [9] | [11]

CN1CCN(N)CC1
not listed: [12] | [13] | [14] | [15] | [16] | [17] | [18]
inactive: all other assays above

COC(=O)c1cc(S(N)(=O)=O)ccc1OC
not listed: [12] | [13] | [14] | [15] | [16] | [17] | [18]
inactive: all other assays above

CC(=O)N[C@@H](CO)C(=O)N[C@@H](CC(=O)O)C(=O)N[C@@H](CCCCN)C(=O)N1CCC[C@H]1C(=O)O (Ac-SDKP-OH)
inactive: [1] | [2] | [3] | [4] | [5] | [7] | [8] | [9] | [11] | [10]

Cn1cc(S(C)=O)c(=O)c2ccc(F)cc21 (configuration not stated)
not listed: [12] | [13] | [14] | [15] | [16] | [17] | [18]
inactive: all other assays above

CCC(=O)O[C@]1(C(=O)COC)[C@@H](C)C[C@H]2[C@@H]3CCC4=CC(=O)C=C[C@]4(C)C3(F)[C@@H](O)C[C@@]21C (some centres not stated)
not listed: [6]
inactive: all other assays above

COC(=O)c1ccc(NC(C)=O)cc1OC
not listed: [12] | [13] | [14] | [15] | [16] | [17] | [18]
inactive: all other assays above

CCCC(CCC)(C(=O)OCC)C(=O)OCC
not listed: [12] | [13] | [14] | [15] | [16] | [17] | [18]
inactive: all other assays above

CCN(CC)CC(=O)Oc1ccc(NC(C)=O)cc1
not listed: [12] | [13] | [14] | [15] | [16] | [17] | [18]
inactive: all other assays above

CN1Cc2cc(C(=O)N3CCC(C4CCNCC4)CC3)ccc2NC(CC(=O)O)C1=O (configuration not stated)
inactive: [1] | [2] | [3] | [4] | [5] | [6] | [7] | [9] | [11] | [10]

CC(COc1ccccc1)NN (configuration not stated)
not listed: [12] | [13] | [14] | [15] | [16] | [17] | [18]
inactive: all other assays above

CCN(CC)CC(=O)Nc1c(C)cccc1C(=O)OC
inactive: [1] | [2] | [3] | [4] | [5] | [6] | [7] | [8] | [11] | [10]
